From PubChem BioAssay
The source made the active and inactive calls.

Legend:
[1] = E. coli DRC41 culture turbidity changes, primary screen, E. coli filamentation inducer project, strain DRC41, OD650, 48 h (AID 1152);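 further: E. coli MC1000 strain DRC41 lacking acrAB efflux pump and sulA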; conditions: E. coli DRC41 (acrAB sulA), higher = more signal, called active from +8 up or from −8 down
[2] = small-molecule binders of probe aLefty1, primary screen, biochemical, small-molecule microarray, 635/667 nm fluorescence (AID 1153); conditions: higher = more signal;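 further: score merges spot fluorescence with signal-to-noise ratio from the scanned slide images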
[3] = PSAC antagonists in infected red cells, primary screen, cell-based, P. falciparum Indochina, OD700, 1 h (AID 1154); conditions: P. falciparum Indochina infected RBC osmotic lysis, higher = more signal, called active from +8 up or from −8 down
[4] = PSAC antagonists in infected red cells, primary screen, cell-based, P. falciparum Indochina, OD700, 2 h (AID 1155);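 further: lysis reports solute entry through the parasite surface anion channel PSAC; channel blockers reduce lysis of infected cells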; conditions: P. falciparum Indochina infected erythrocytes, osmotic lysis OD700; higher = more signal, called active from +8 up or from −8 down
[5] = osmotic lysis modulators in infected erythrocytes, primary screen, PSAC antagonist project, cell-based, P. falciparum Indochina, OD700, 3 h (AID 1156); conditions: higher = more signal, called active from +8 up or from −8 down
[6] = PSAC antagonists in infected red cells, primary screen, cell-based, P. falciparum Indochina, OD700, 18 h (AID 1157); conditions: P. falciparum Indochina infected erythrocytes, osmotic lysis OD700, 18 h; higher = more signal, called active from +8 up or from −8 down
[7] = modulators of S6 phosphorylation in cells, primary screen, cell-based, A549, cytoblot, luminescence, serum-stimulated (AID 1158); conditions: A549 phospho-S6 cytoblot, 5 h, higher = more signal;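 further: serum-stimulated A549 lung adenocarcinoma cells; signal is phosphorylated S6 detected by cytoblot immunostaining with HRP secondary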
[8] = biological target: NADPH oxidase 2 (Homo sapiens) (UniProt P04839); test: NOX2-dependent H2O2 signal modulators, primary screen, NOX inhibitor project, cell-based, HEK293-NOX2, PMA-stimulated, Amplex Red fluorescence (AID 1159); conditions: 45 min, higher = more signal, called active from +8 up or from −8 down; further: test concentration not given here
[9] = biological target: NADPH oxidase 4 (Homo sapiens) (UniProt Q9NPH5); test: NOX4-dependent H2O2 signal modulators, primary screen, NOX inhibitor project, cell-based, HEK293-NOX4, tetracycline-induced, Amplex Red fluorescence (AID 1160); conditions: 45 min, higher = more signal, called active from +8 up or from −8 down
[10] = biological target: NADPH oxidase 5 (Homo sapiens) (UniProt Q96PH1); test: NOX5-dependent H2O2 signal modulators, primary screen, NOX inhibitor project, cell-based, HEK293-NOX5, Amplex Red fluorescence (AID 1161); conditions: HEK293-NOX5, ionomycin, 45 min, higher = more signal
[11] = A549 cell viability effects, profiling panel, calcein-AM fluorescence, 48 h, basal (AID 1162); conditions: higher = more signal; further: test concentration not given here
[12] = adipocyte viability effects, profiling panel, cell-based, 3T3-L1 adipocytes, calcein-AM fluorescence, 48 h, basal (AID 1163); conditions: 3T3-L1 adipocytes viability, higher = more signal; further: test concentration not given here
[13] = HepG2 cell viability effects, profiling panel, calcein-AM fluorescence, 48 h, basal (AID 1164); conditions: higher = more signal; further: test concentration not given here
[14] = MM1S cell viability effects, profiling panel, calcein-AM fluorescence, 48 h, basal (AID 1165); conditions: higher = more signal;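 further: viability of MM1S multiple myeloma cells under basal unstimulated conditions; test concentration not given here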
[15] = basal RPMI8226 viability, no added stimulus, profiling panel, cell-based, calcein-AM fluorescence, 48 h, PK04 Diversity Set (AID 1166); conditions: RPMI8226 myeloma viability, higher = more signal;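 further: cells grown under basal conditions without added stimulus; test concentration not given here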
[16] = basal HepG2 mitochondrial membrane potential changes, profiling panel, cell-based, JC-1 fluorescence, 24 h, 100 nL compound (AID 1167); conditions: higher = more signal; further: test concentration not given here
[17] = basal 3T3-L1 adipocyte mitochondrial potential changes, profiling panel, cell-based, JC-1 fluorescence, 3T3-L1 adipocytes, 24 h, 100 nL compound (AID 1168); conditions: JC-1 mitochondrial fluorescence, higher = more signal, called active from +8 up or from −8 down; further: test concentration not given here
[18] = basal RPMI8226 mitochondrial membrane potential changes, profiling panel, cell-based, JC-1 fluorescence, 24 h, 100 nL compound (AID 1169); conditions: RPMI8226 myeloma, JC-1 mitochondrial potential fluorescence, higher = more signal; further: test concentration not given here
[19] = basal MM1S mitochondrial membrane potential changes, profiling panel, cell-based, JC-1 fluorescence, 24 h, 100 nL compound (AID 1170); conditions: higher = more signal; further: test concentration not given here
[20] = A549 lung cancer cell viability effects, profiling panel, resazurin fluorescence, 24 h, PK04 Diversity Set (AID 1171); conditions: higher = more signal, called active from +8 up or from −8 down; further: test concentration not given here

Sequence of NADPH oxidase 2 (Homo sapiens) (P04839 whole entry, looked up): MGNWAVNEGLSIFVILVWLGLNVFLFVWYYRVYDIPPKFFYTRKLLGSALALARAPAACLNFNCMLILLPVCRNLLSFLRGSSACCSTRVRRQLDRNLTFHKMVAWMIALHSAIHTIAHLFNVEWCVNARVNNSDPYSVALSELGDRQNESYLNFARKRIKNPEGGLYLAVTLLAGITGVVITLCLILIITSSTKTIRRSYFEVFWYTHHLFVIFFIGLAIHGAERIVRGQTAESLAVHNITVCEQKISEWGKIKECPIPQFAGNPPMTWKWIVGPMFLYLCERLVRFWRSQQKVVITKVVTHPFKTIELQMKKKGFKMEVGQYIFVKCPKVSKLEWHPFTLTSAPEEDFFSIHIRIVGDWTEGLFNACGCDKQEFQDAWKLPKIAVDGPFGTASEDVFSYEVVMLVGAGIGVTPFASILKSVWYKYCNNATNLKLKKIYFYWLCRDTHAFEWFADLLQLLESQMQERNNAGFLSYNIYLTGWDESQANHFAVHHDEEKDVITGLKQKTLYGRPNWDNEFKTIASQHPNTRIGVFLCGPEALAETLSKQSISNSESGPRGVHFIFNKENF
Sequence of NADPH oxidase 4 (Homo sapiens) (Q9NPH5 whole entry, looked up): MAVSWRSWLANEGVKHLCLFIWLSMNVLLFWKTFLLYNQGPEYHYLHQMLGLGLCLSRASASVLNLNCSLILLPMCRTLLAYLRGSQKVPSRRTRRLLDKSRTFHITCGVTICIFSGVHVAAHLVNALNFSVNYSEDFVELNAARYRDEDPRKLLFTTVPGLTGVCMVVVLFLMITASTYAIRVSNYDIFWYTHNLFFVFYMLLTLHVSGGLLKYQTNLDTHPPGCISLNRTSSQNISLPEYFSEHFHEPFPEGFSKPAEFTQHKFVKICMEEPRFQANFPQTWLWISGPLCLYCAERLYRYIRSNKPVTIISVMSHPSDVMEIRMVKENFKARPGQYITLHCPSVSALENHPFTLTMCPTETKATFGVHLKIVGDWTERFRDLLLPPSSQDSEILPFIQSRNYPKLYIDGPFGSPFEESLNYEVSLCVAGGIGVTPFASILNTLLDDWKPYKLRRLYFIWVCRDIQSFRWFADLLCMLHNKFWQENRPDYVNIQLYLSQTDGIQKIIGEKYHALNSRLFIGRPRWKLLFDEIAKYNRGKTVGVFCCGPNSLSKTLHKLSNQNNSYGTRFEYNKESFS
Sequence of NADPH oxidase 5 (Homo sapiens) (Q96PH1 whole entry, looked up): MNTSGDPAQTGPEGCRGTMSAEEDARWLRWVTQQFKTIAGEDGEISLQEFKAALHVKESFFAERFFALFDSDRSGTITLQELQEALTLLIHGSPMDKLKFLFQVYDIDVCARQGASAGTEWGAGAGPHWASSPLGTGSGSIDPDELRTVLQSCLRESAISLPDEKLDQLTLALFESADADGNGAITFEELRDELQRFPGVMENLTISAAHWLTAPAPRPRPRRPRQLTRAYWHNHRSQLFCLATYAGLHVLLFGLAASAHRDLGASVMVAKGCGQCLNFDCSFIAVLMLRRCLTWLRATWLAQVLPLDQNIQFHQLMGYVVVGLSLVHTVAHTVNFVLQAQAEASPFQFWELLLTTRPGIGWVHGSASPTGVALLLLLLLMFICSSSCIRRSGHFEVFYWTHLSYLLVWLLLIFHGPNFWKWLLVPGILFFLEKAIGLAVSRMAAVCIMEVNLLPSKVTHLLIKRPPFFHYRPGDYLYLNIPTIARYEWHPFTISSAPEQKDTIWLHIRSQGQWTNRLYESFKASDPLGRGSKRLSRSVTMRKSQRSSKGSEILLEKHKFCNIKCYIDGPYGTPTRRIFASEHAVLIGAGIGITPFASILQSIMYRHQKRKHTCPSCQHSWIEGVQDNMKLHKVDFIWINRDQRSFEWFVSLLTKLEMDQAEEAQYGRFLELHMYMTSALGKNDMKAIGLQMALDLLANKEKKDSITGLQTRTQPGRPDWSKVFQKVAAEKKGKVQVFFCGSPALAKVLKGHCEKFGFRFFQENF

Structure (SMILES)	z-score [1]	composite z-score [2]	z-score [3]	z-score [4]	z-score [5]	z-score [6]	z-score [7]	z-score [8]	z-score [9]	z-score [10]	z-score [11]	z-score [12]	z-score [13]	z-score [14]	z-score [15]	z-score [16]	z-score [17]	z-score [18]	z-score [19]	z-score [20]
CCOC(=O)[C@H](Cc1ccccc1)NC(=O)CCC1CC(OC(=O)NCCc2ccc(F)cc2)CC2(CCCC(COC(=O)NCC(c3ccccc3)c3ccccc3)O2)O1 (stereo not given in full)	-0.455 (inactive)	-0.144	14.2 (active)	4.68 (inactive)	-0.261 (inactive)	0.688 (inactive)	-0.058	0.0978 (inactive)	-0.136 (inactive)	-0.234	0.241	-0.351	-1.03	-3.42	-3.75	0.368	-0.88 (inactive)	-1	-2.12	0.919 (inactive)
O=C1[C@H]2[C@H]3[C@H](O)[C@H](O)CC(=NO[C@@H]4O[C@H](CO)[C@@H](O)[C@H](O)[C@H]4O)[C@@H]3CC[C@H]2C(=O)N1Cc1ccccc1	0.755 (inactive)	-0.115	1.3 (inactive)	0.893 (inactive)	0.742 (inactive)	0.475 (inactive)	0.62	0.0811 (inactive)	1.14 (inactive)	-0.0503	0.255	-0.612	-0.379	-0.176	1.03	0.981	-0.173 (inactive)	-0.61	-1.98	0.222 (inactive)
C#CCCCON=C1C[C@@H](O)[C@@H](O)[C@@H]2[C@@H]3C(=O)N(Cc4ccccc4)C(=O)[C@@H]3CC[C@H]12	0.362 (inactive)	-0.111	1.38 (inactive)	-0.506 (inactive)	0.659 (inactive)	-1.29 (inactive)	0.69	0.162 (inactive)	0.196 (inactive)	-0.36	0.416	0.798	-0.969	0.772	0.477	0.843	0.381 (inactive)	0.379	-0.901	0.97 (inactive)
COC(=O)C1=C(C)[C@@H](O)[C@@H](C)[C@H](c2c(OC)c(OC)c(C)c(OC)c2OC)O1	-0.472 (inactive)	-0.356	0.211 (inactive)	0.589 (inactive)	0.336 (inactive)	0.1 (inactive)	-0.468	-0.101 (inactive)	-0.0181 (inactive)	0.536	-0.501	-0.63	0.287	0.631	-0.976	-0.206	0.657 (inactive)	0.267	-0.722	-0.345 (inactive)
CCOC(=O)CCN1C(=O)[C@H]2[C@H]3[C@H](O)[C@H](O)CC(=NNC(=O)OCc4ccc(OC)cc4)[C@@H]3CC[C@H]2C1=O	0.0393 (inactive)	0.0288	6.59 (inactive)	1.07 (inactive)	-0.495 (inactive)	0.353 (inactive)	-0.587	-3.2 (inactive)	-0.169 (inactive)	-0.974	-0.212	-0.426	-0.367	0.717	0.0819	-0.547	-0.0296 (inactive)	-0.91	-1.1	-0.807 (inactive)
CCc1cc2c(nc1CC)CCN(CCC(C)=NO[C@@H](C)c1cc(-c3c(C)cc(C)cc3C)no1)C2	0.187 (inactive)	-0.192	4.75 (inactive)	0.445 (inactive)	1.41 (inactive)	0.514 (inactive)	0.549	-2.21 (inactive)	-0.321 (inactive)	-2.75	1.9	0.704	1.48	-2.96	-1.59	5.47	0.0344 (inactive)	0.0876	-0.769	0.323 (inactive)
CN(C)CCCNC(=O)[C@@H]1c2ccccc2C(=O)N(Cc2ccccc2)[C@H]1c1ccc(CO)cc1	0.346 (inactive)	-0.163	2.98 (inactive)	0.604 (inactive)	2.64 (inactive)	0.33 (inactive)	-0.25	-1.11 (inactive)	1.02 (inactive)	-0.911	2.34	0.917	1.31	-0.0214	0.932	1.89	0.418 (inactive)	0.0996	0.108	0.534 (inactive)
C[C@@H](c1ccccc1)N1C(=O)[C@H]2[C@H]3[C@H](O)[C@H](O)CC(=NOC[C@@H](O)COCc4ccco4)[C@@H]3CC[C@H]2C1=O	-0.224 (inactive)	-0.147	0.169 (inactive)	0.32 (inactive)	-0.478 (inactive)	-0.138 (inactive)	0.403	0.215 (inactive)	-1.51 (inactive)	-0.681	0.0517	-0.837	-0.78	0.0485	-0.873	-0.794	-0.519 (inactive)	-0.287	-0.542	-0.428 (inactive)
